Experimental data as given in the supplement of paper PMC11732987, “Enantioselective OTUD7B fragment discovery through chemoproteomics screening and high-throughput optimisation” (Communications Chemistry, 2025).

Legend:
Experiment in all cases: log2 ratio of Biotin-Ahx-Ub-VS probe labelling (fragment/DMSO); higher = less target engagement (more negative = stronger competition), active = hit call of the paper (q ≤ 0.05, log2 ratio ≤ -1)
Details in all cases: compound concentration: 200 uM; treatment time: 3 h
USP34 = USP34 (UniProt Q70CQ2)
Procedure, shortened: (§1)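 HEK293T lysate in Tris/CHAPS/IGEPAL buffer with protease inhibitors (495 µg per sample) was given fragment at 200 µM or vehicle for 3 h, in triplicate. It then received Biotin-Ahx-Ub-VS at 0.5 µM final for 1 h. Labelled DUBs were NeutrAvidin-enriched, digested with LysC and trypsin, and run by diaPASEF LC-MS/MS. Values are average log2 fragment/vehicle ratios by unpaired t-test on global-median-normalised Spectronaut quantities of proteins with ≥2 unique peptides.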

USP36 = molecular target: T1, USP36 (UniProt Q9P275)
T1 sequence (whole entry): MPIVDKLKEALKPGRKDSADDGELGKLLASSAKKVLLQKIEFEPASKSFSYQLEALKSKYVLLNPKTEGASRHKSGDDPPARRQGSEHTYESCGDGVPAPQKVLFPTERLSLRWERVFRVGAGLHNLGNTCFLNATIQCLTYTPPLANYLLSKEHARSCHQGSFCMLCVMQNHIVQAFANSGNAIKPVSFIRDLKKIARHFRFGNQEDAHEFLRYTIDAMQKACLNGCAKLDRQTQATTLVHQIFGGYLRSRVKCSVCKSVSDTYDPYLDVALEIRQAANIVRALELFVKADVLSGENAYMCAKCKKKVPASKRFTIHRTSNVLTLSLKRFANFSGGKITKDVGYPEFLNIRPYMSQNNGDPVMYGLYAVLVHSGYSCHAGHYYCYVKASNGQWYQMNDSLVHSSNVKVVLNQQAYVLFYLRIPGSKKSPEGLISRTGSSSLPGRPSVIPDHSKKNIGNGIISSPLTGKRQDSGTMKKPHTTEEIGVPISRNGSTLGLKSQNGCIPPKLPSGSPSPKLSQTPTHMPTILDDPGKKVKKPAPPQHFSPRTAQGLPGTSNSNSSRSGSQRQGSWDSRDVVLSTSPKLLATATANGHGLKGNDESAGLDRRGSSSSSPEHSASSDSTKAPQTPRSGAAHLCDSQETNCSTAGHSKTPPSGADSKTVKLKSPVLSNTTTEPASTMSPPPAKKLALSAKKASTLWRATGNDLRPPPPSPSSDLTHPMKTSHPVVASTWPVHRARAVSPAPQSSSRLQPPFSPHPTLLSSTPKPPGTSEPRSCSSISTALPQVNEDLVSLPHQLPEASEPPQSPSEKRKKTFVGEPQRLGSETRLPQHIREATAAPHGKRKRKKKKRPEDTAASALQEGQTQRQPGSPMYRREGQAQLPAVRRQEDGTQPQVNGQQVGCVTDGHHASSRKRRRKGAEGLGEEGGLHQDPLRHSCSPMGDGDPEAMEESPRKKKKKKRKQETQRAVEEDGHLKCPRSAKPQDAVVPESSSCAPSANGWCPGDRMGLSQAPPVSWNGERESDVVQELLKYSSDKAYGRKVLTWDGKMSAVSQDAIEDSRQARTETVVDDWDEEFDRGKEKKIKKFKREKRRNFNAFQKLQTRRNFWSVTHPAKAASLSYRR
Procedure, shortened: as §1

USP38 = molecular target: T2, USP38 (UniProt Q8NB14)
T2 sequence (whole entry): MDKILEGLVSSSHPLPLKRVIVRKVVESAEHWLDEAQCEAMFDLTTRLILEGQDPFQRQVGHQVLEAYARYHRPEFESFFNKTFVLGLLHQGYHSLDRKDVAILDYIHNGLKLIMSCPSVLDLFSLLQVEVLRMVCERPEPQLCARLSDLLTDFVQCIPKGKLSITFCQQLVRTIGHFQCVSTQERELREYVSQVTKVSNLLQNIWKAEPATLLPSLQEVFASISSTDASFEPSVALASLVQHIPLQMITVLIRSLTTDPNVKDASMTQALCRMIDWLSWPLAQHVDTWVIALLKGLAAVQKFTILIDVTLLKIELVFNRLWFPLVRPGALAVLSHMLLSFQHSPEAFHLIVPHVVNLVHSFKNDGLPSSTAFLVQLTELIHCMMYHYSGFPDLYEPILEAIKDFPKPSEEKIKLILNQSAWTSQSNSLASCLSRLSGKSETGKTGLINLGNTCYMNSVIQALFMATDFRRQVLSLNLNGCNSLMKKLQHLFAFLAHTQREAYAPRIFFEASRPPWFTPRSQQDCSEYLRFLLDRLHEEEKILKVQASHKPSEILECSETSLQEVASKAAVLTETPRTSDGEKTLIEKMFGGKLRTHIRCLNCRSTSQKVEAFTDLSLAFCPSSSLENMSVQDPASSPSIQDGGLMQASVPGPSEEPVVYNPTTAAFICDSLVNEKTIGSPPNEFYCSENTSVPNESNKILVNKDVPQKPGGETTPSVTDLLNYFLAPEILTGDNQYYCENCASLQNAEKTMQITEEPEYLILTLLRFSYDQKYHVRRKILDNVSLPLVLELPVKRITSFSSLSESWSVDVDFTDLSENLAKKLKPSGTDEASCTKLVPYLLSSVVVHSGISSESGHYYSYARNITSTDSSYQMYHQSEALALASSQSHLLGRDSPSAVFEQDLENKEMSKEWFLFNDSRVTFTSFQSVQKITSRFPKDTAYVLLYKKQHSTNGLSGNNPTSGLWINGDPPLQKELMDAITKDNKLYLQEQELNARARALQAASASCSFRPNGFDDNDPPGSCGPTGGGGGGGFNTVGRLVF
Procedure, shortened: as §1

USP39 = molecular target: T3, USP39 (UniProt Q53GS9)
T3 sequence (whole entry): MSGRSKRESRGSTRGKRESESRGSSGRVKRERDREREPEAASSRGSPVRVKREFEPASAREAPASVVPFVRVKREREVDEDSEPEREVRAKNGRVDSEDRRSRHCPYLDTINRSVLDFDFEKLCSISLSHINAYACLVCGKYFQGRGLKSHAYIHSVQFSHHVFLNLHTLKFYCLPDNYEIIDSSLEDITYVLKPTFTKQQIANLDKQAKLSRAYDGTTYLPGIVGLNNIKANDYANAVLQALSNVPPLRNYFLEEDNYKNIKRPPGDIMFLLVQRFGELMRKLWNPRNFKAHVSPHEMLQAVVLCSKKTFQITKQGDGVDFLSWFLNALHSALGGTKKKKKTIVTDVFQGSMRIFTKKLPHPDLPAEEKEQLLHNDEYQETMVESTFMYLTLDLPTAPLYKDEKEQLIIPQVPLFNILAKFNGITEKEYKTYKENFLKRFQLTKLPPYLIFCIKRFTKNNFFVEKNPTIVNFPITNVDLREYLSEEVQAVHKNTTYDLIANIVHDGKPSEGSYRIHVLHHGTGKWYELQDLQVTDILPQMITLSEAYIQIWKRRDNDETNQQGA
Procedure, shortened: as §1

USP4 = molecular target: T4, USP4 (UniProt Q13107)
T4 sequence (whole entry): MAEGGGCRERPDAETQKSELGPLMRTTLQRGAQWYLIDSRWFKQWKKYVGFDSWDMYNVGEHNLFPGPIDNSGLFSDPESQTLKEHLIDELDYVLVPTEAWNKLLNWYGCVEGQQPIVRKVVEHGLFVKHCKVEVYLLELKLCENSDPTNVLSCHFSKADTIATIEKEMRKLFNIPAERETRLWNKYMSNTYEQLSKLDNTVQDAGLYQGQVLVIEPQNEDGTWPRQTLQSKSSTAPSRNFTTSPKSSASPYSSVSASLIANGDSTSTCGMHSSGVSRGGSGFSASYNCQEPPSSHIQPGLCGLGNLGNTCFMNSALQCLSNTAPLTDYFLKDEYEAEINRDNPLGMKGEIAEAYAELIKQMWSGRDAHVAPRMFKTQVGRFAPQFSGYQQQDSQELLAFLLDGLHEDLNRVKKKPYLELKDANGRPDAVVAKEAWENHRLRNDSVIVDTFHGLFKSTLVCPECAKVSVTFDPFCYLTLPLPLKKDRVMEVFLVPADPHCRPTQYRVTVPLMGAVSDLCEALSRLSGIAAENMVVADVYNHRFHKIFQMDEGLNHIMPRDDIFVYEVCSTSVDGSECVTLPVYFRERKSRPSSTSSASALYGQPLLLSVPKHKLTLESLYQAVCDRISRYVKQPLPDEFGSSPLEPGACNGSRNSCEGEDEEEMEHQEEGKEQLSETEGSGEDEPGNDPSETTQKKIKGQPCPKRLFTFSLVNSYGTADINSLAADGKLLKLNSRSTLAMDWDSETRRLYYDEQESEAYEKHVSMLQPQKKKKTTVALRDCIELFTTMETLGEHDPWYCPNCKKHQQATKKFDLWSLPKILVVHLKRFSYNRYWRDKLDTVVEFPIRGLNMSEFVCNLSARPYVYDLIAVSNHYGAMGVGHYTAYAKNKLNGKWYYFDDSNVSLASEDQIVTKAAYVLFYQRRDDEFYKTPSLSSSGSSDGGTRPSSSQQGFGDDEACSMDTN
Procedure, shortened: as §1

Measured: log2 ratio of Biotin-Ahx-Ub-VS probe labelling

Chain of USP34 (Q70CQ2 whole entry, the tested form may be a part): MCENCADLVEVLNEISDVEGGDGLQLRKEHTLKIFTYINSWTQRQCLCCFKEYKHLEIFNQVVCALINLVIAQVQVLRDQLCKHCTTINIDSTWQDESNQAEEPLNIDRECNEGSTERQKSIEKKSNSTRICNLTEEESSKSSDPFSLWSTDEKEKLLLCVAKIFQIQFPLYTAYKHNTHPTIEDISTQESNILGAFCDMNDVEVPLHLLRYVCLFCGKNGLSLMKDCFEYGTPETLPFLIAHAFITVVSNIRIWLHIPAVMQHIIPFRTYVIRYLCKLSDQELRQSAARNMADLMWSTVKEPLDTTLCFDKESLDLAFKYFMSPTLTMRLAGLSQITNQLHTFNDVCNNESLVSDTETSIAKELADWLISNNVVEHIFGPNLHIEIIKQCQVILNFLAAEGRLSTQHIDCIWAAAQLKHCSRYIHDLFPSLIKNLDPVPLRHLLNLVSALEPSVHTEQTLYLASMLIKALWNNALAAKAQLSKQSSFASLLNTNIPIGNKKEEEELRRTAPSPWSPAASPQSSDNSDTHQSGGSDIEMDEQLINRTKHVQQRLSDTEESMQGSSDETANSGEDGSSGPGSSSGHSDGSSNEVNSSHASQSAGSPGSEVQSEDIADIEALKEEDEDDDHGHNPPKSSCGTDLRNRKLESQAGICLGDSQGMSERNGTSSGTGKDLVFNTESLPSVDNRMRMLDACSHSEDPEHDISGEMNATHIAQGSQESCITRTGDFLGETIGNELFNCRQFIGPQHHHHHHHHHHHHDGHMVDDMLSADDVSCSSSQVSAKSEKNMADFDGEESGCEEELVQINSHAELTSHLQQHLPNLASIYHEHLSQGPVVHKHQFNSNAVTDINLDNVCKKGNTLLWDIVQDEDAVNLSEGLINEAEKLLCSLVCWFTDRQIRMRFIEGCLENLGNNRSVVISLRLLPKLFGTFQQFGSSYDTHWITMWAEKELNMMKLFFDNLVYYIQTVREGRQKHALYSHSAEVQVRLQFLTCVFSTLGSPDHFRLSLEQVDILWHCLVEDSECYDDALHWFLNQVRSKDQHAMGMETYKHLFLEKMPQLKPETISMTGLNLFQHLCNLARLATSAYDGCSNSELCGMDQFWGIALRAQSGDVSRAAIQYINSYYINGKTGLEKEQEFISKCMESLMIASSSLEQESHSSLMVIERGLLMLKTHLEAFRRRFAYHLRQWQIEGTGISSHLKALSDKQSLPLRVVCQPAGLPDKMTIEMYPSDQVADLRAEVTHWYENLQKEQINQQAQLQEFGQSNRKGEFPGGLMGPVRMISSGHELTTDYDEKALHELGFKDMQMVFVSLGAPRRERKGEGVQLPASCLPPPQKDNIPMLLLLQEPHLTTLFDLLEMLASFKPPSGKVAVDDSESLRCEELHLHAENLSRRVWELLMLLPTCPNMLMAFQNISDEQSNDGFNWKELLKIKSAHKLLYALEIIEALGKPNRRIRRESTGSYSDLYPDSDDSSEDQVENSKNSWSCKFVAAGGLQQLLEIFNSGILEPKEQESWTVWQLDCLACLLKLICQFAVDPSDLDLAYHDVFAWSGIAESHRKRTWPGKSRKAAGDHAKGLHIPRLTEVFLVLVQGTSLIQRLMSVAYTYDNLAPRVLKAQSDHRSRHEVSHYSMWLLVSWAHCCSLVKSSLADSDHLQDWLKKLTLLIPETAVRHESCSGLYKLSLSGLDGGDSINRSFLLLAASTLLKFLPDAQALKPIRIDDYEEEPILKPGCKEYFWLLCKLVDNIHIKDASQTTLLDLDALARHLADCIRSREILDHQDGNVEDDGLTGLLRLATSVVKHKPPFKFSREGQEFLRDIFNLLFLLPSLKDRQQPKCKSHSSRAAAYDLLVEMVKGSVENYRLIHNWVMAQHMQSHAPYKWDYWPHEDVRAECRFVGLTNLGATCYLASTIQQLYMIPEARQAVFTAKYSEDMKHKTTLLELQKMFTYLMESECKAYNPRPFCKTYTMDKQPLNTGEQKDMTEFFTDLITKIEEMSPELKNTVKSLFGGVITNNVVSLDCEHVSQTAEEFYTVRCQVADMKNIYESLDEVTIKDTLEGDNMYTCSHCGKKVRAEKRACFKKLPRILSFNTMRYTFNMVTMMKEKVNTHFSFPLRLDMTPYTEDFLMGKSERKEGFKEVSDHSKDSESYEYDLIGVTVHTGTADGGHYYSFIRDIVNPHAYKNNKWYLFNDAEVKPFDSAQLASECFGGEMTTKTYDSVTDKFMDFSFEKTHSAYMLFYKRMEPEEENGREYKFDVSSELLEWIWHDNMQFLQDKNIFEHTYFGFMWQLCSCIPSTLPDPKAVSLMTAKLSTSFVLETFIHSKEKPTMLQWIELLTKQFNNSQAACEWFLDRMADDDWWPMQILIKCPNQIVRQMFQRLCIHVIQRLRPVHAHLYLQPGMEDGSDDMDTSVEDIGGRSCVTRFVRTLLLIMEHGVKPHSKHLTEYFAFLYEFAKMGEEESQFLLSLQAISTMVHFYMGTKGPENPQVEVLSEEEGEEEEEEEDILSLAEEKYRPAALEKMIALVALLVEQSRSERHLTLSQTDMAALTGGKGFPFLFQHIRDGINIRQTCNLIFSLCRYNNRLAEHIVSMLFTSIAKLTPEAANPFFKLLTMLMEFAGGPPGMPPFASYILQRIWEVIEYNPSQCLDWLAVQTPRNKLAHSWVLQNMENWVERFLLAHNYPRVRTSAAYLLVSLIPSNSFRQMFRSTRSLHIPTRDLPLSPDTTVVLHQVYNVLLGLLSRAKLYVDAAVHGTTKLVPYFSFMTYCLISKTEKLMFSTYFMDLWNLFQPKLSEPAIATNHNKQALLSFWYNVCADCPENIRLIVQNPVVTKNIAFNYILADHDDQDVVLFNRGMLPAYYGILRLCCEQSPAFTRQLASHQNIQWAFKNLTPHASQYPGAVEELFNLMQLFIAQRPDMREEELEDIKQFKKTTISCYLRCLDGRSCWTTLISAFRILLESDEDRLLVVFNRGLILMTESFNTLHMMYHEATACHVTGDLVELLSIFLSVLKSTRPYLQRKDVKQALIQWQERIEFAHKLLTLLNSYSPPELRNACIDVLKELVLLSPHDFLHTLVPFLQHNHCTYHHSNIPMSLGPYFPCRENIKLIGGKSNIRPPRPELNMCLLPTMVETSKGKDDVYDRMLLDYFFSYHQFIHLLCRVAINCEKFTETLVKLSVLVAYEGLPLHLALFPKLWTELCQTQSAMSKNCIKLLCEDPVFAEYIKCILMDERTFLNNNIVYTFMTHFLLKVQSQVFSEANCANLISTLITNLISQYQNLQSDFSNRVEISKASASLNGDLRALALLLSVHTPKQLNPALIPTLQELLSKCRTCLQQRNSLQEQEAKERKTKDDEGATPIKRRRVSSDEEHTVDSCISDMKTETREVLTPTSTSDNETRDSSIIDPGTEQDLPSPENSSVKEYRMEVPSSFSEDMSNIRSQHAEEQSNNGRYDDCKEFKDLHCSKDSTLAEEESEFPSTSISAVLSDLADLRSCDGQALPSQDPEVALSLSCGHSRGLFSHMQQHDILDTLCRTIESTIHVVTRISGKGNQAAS

Cc1nc(-c2cccc(NC(=O)CCl)c2)cs1
inactive: USP34 -0.392 | USP36 0.0209 | USP38 -0.179 | USP39 0.188 | USP4 -0.239
